According to PubChem BioAssay AID1159580 (chemical genetic matrix, 2015):
Hit rate of the full screen: of about 5,500 compounds, about 2,000 (36%) were called active. Roughly 18% stayed inconclusive and do not appear here. Rule as the data show it: active = normalized growth mostly below about 0.91 (no sharp cut-off); inconclusive = no clear call, values can overlap the other calls; inactive = mostly above about 0.92. Some of the results follow.

Test: chemical genetic growth profiling, strain panel (AID 1159580);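 also: tested at 20 µM; growth read once vehicle control cultures reached saturation at 30 °C; 1 = growth at the plate median or of vehicle wells; lower values mean less growth of the strain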
Conditions: S. cerevisiae deletion strains, growth OD

Measured: normalized growth

O=C1OC2(c3ccc(O)cc3Oc3cc(O)ccc32)c2ccccc21
inactive: locus YAL021C, strain ccr4, active compounds read low 1.02 | locus YAL026C, strain drs2, active compounds read low 0.997 | locus YAL030W, strain snc1, active compounds read low 1.01 | locus YBL061C, strain skt5, active compounds read low 1.01 | locus YBR009C, strain hhf1, active compounds read low 0.995 | locus YBR023C, strain chs3, active compounds read low 1.02 | locus YBR171W, strain sec66, active compounds read low 1.04 | locus YBR231C, strain swc5, active compounds read low 1 | locus YBR279W, strain paf1, active compounds read low 1.01 | locus YCL011C, strain gbp2, active compounds read low 1.02 | locus YCL016C, strain dcc1, active compounds read low 1 | locus YCL069W, strain vba3, active compounds read low 1.02 | locus YCR088W, strain abp1, active compounds read low 1.03 | locus YDL005C, strain med2, active compounds read low 1.02 | locus YDL040C, strain nat1, active compounds read low 1.01 | locus YDR001C, strain nth1, active compounds read low 1.03 | locus YDR069C, strain doa4, active compounds read low 1.01 | locus YDR137W, strain rgp1, active compounds read low 0.994 | locus YDR159W, strain sac3, active compounds read low 0.986 | locus YDR195W, strain ref2 1.03 | locus YDR297W, strain sur2, active compounds read low 1.02 | locus YDR334W, strain swr1, active compounds read low 0.989 | locus YDR335W, strain msn5, active compounds read low 1.01 | locus YDR392W, strain spt3, active compounds read low 0.976 | locus YEL003W, strain gim4, active compounds read low 1.01 | locus YEL037C, strain rad23, active compounds read low 1.01 | locus YEL061C, strain CIN8 (second series), active compounds read low 1.01 | locus YER015W, strain faa2, active compounds read low 1.01 | locus YER016W, strain bim1, active compounds read low 0.994 | locus YER111C, strain swi4, active compounds read low 1.01 | locus YER155C, strain BEM2 (second series), active compounds read low 1.02 | locus YFR010W, strain ubp6, active compounds read low 1.02 | locus YGL167C, strain pmr1, active compounds read low 1.02 | locus YGL173C, strain kem1, active compounds read low 1.01 | locus YGL227W, strain vid30, active compounds read low 1.02 | locus YGL240W, strain doc1, active compounds read low 0.973 | locus YGL253W, strain hxk2, active compounds read low 1.02 | locus YHR013C, strain ard1, active compounds read low 1.04 | locus YHR027C, strain rpn1, active compounds read low 1.01 | locus YHR030C, strain SLT2, active compounds read low 0.978 | locus YHR079C, strain IRE1, active compounds read low 0.974 | locus YHR142W, strain chs7, active compounds read low 1.04 | locus YJL092W, strain hpr5, active compounds read low 1.02 | locus YJL095W, strain BCK1 (second series), active compounds read low 1.01 | locus YJL095W, strain BCK1, active compounds read low 1.02 | locus YJL115W, strain asf1, active compounds read low 1.01 | locus YJL129C, strain trk1, active compounds read low 1.04 | locus YJL154C, strain vps35, active compounds read low 1.02 | locus YJL164C, strain tpk1, active compounds read low 1 | locus YJL166W, strain qcr8, active compounds read low 1 | locus YJR066W, strain TOR1, active compounds read low 0.938 | locus YKL160W, strain elf1, active compounds read low 1.02 | locus YKR026C, strain gcn3, active compounds read low 1.02 | locus YKR091W, strain srl3, active compounds read low 1.02 | locus YLL001W, strain dnm1, active compounds read low 0.997 | locus YLL026W, active compounds read low 0.999 | locus YLL041C, strain sdh2, active compounds read low 1.01 | locus YLR027C, strain aat2, active compounds read low 1.01 | locus YLR113W, strain HOG1, active compounds read low 0.98 | locus YLR221C, strain rsa3, active compounds read low 0.999 | locus YLR258W, strain gsy2, active compounds read low 1.01 | locus YLR262C, strain YPT6 (second series), active compounds read low 1 | locus YLR320W, strain mms22, active compounds read low 1 | locus YLR342W, strain FKS1, active compounds read low 0.992 | locus YLR357W, strain rsc2, active compounds read low 1.01 | locus YLR370C, strain arc18, active compounds read low 1.01 | locus YLR384C, strain iki3, active compounds read low 1.02 | locus YML120C, strain ndi1, active compounds read low 1.04 | locus YMR058W, strain fet3, active compounds read low 1.01 | locus YMR125W, strain sto1, active compounds read low 1.02 | locus YMR129W, active compounds read low 1.02 | locus YMR205C, strain PFK2, active compounds read low 1.02 | locus YMR231W, strain pep5, active compounds read low 1.02 | locus YNL071W, strain lat1, active compounds read low 1.01 | locus YNL183C, strain NPR1, active compounds read low 0.951 | locus YNL209W, strain ssb2, active compounds read low 1.02 | locus YNL248C, strain rpa49, active compounds read low 1 | locus YNL322C, strain KRE1 (second series), active compounds read low 0.99 | locus YNR049C, strain mso1, active compounds read low 1.02 | locus YOR001W, strain rrp6, active compounds read low 1.01 | locus YOR070C, strain gyp1, active compounds read low 1.01 | locus YOR080W, strain dia2, active compounds read low 1.02 | locus YOR083W, strain WHI5, active compounds read low 0.98 | locus YOR106W, strain vam3, active compounds read low 1.02 | locus YOR231W, strain MKK1, active compounds read low 0.971 | locus YOR265W, strain rbl2, active compounds read low 1.01 | locus YOR270C, strain vph1, active compounds read low 0.991 | locus YOR290C, strain snf2, active compounds read low 1 | locus YPL051W, strain arl3, active compounds read low 0.997 | locus YPL078C, strain atp4, active compounds read low 0.992 | locus YPL106C, strain sse1, active compounds read low 0.987 | locus YPL240C, strain hsp82, active compounds read low 1.01 | locus YPL256C, strain CLN2, active compounds read low 0.99
